# Measurements reported in PubChem BioAssay (NCI).
# About 79,000 compounds went through this panel and 15% of them were active in at least one assay; those are over-represented in the sample as a whole. Activity calls are given as the source filed them. No stated cut-off is given here; in the data, active means growth inhibition above about 70%; inactive means the rest.
# Assay: NCI Yeast Anticancer Drug Screen. Data for the cln2 rad14 strain (AID 165);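 further: 0% = growth equal to vehicle treated cultures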
# Conditions: S. cerevisiae cln2 rad14 strain, at 50.0 µM, stronger effect = higher value
# In short: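 Each compound was tested on cln2 rad14 yeast. Inhibition of growth was calculated against vehicle-exposed controls.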
row,Structure (SMILES),growth inhibition
1,C(=Nc1ccc(N2CCOCC2)cc1)c1ccc2c(c1)OCO2,-49.5% (inactive)
2,Cc1ccc(S(=O)(=O)NCNS(=O)(=O)c2ccc(C)cc2)cc1,14% (inactive)
3,COc1cc(/C=C/C(=O)N[C@@H]2C(=O)N3[C@@H]2SC(C)(C)[C@@H]3C(=O)O)cc(OC)c1OC,10.1% (inactive)
4,O=P(O)(O)c1ccc(Cl)cc1,8.7% (inactive)
5,CC1(C)CC2(C)OC3(C)CC(C)(C)OC3(C)OC2(C)O1 (stereo not drawn),-34.2% (inactive)
6,NC(=S)NNCC(=O)CC(O)(C(F)(F)F)C(F)(F)Cl (stereo not drawn),-21.9% (inactive)
7,Oc1c(O)c(Cc2ccccc2)c(Cc2ccccc2)c(Cc2ccccc2)c1Cc1ccccc1,-44.2% (inactive)
8,COC(=O)c1cc(C)c(C(=O)O)c(C)c1,16.3% (inactive)
9,CC(C)(C)OC(=O)CC1(C)NC(C(=O)O)C(C)(C)S1 (stereo not drawn),-9.75% (inactive)
10,O=C(c1ccc([N+](=O)[O-])cc1)c1cc2ccccc2oc1=O,-73% (inactive)
11,CCCCCCCSCC1OC(n2cnc3c(N)ncnc32)C(O)C1O (stereo not drawn),5.5% (inactive)
12,CC1N(N2C(=O)CS(=O)(=O)C2C)C(=O)CS1(=O)=O (stereo not drawn),15.1% (inactive)
13,CN(CCN(C)C(=O)CCn1cc(F)c(=O)[nH]c1=O)C(=O)CCn1cc(F)c(=O)[nH]c1=O,18.1% (inactive)
14,COc1cc2c(c3c1CCC(C)(C)O3)Cc1c(cc(OC)c(OC)c1CCC(C)(C)O)O2,0.4% (inactive)
15,NCC(=O)NCCC(=O)O,4.6% (inactive)
16,CC(=O)OCC1COC(C)(c2ccccc2)O1 (stereo not drawn),3.7% (inactive)
17,CC/C(=C\c1ccc(OC)cc1)c1ccc(OC)cc1,4.75% (inactive)
18,CC(=O)OC(C)=O,-33% (inactive)
19,NC(=O)N1CCCCC1,7.2% (inactive)
20,C=C1C(=O)OC2(C)CCC1CC1OC1(C)CC/C=C(\C)CCC2OC(C)=O (stereo not drawn),8.25% (inactive)
21,CCc1nc(N)nc(C(=O)NCCNC(=O)c2nc(N)nc(CC)c2C)c1C,-16.7% (inactive)
22,COC(=O)C(=O)C(C(=O)c1cccc2ccccc12)c1nc2n(c1O)C(=N)N=N2 (stereo not drawn),-4.9% (inactive)
23,O=[N+]([O-])c1ccc(-c2ccc(-c3ccccc3)cc2)cc1,-15.4% (inactive)

# Assay: NCI Yeast Anticancer Drug Screen. Data for the bub3 strain (AID 167)
# Conditions: S. cerevisiae bub3 mutant strain, at 50.0 µM, stronger effect = higher value
# In short: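 Readout: yeast growth inhibition, expressed relative to vehicle-only wells. The test organism is a mutant strain from a panel with lesions in DNA repair or checkpoint genes.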
row,Structure (SMILES),growth inhibition
1,O=C(c1ccccc1)C1(c2ccccc2)CCCCC1,0.45% (inactive)
2,CCN(CC)CCC(=O)c1ccc(OC)cc1,7.55% (inactive)
3,COc1cccc(Nc2nc(NS(=O)(=O)c3cc(C)c(Cl)cc3S)n[nH]2)c1,16.1% (inactive)
4,Cc1ccc(N=Nc2c(O)n(C)c(=O)n(C)c2=O)cc1C,-18.6% (inactive)
5,Cn1c(=O)c2[nH]c(SCC(=O)O)nc2n(C)c1=O,7.6% (inactive)
6,Cc1cc2c(=O)cc(-c3ccc(C(F)(F)F)cc3)oc2c(C(=O)O)c1C,0.4% (inactive)
7,Cc1cnc2cccc(C)c2c1Cl,8.3% (inactive)
8,CO/N=C1/c2sccc2[C@H](NC(=O)C(Cc2ccccc2)NC(=O)OC(C)(C)C)[C@@H]1O (stereo partly drawn),-2.35% (inactive)
9,C(=Nc1ccc2ccccc2c1)c1cccs1,5.1% (inactive)
10,O=C(Nc1ccc2ccccc2c1)C(F)(F)F,5.4% (inactive)
11,CCCCCCCC(=O)NN(Cn1c(=S)sc2ccccc21)Cn1c(=S)sc2ccccc21,-2.7% (inactive)
12,Cc1cc(=O)oc2c(CNC(Cc3ccccc3)C(=O)O)c(O)ccc12 (stereo not drawn),-22.1% (inactive)
13,O=C(N/N=C/c1ccc(Cl)cc1)c1ccccc1NC(=O)C1CC1,11.8% (inactive)
14,CN(C)C1CS(=O)(=O)OC2=C1COCC2 (stereo not drawn),15.8% (inactive)
15,COc1cc2cccc(NC(=O)c3cc(OC)c(OC)c(OC)c3Br)c2cc1OC,44.5% (inactive)
16,CCOCCOCCOC(=O)CC(C)=O,-11.8% (inactive)
17,CC(CO)CCC(=O)C(C)C1CC2(C)CCC3C(CCC4CC(O)CCC43C)C2C12SCCS2 (stereo not drawn),36.6% (inactive)
18,C(=Nc1ccc(N2CCOCC2)cc1)c1ccc2c(c1)OCO2,-21.7% (inactive)
19,Cc1ccc(S(=O)(=O)NCNS(=O)(=O)c2ccc(C)cc2)cc1,-15.8% (inactive)
20,COc1cc(/C=C/C(=O)N[C@@H]2C(=O)N3[C@@H]2SC(C)(C)[C@@H]3C(=O)O)cc(OC)c1OC,-7% (inactive)

row,Structure (SMILES),growth inhibition
1,O=P(O)(O)c1ccc(Cl)cc1,8.55% (inactive)
2,CC1(C)CC2(C)OC3(C)CC(C)(C)OC3(C)OC2(C)O1 (stereo not drawn),22.4% (inactive)
3,NC(=S)NNCC(=O)CC(O)(C(F)(F)F)C(F)(F)Cl (stereo not drawn),21.4% (inactive)
4,Oc1c(O)c(Cc2ccccc2)c(Cc2ccccc2)c(Cc2ccccc2)c1Cc1ccccc1,-7.15% (inactive)
5,COC(=O)c1cc(C)c(C(=O)O)c(C)c1,3.9% (inactive)
6,CC(C)(C)OC(=O)CC1(C)NC(C(=O)O)C(C)(C)S1 (stereo not drawn),14.8% (inactive)
7,O=C(c1ccc([N+](=O)[O-])cc1)c1cc2ccccc2oc1=O,-18.4% (inactive)
8,CCCCCCCSCC1OC(n2cnc3c(N)ncnc32)C(O)C1O (stereo not drawn),3.1% (inactive)
9,CC1N(N2C(=O)CS(=O)(=O)C2C)C(=O)CS1(=O)=O (stereo not drawn),1.35% (inactive)
10,CN(CCN(C)C(=O)CCn1cc(F)c(=O)[nH]c1=O)C(=O)CCn1cc(F)c(=O)[nH]c1=O,3.05% (inactive)
11,COc1cc2c(c3c1CCC(C)(C)O3)Cc1c(cc(OC)c(OC)c1CCC(C)(C)O)O2,3% (inactive)
12,NCC(=O)NCCC(=O)O,-24.6% (inactive)
13,CC(=O)OCC1COC(C)(c2ccccc2)O1 (stereo not drawn),4.15% (inactive)
14,CC/C(=C\c1ccc(OC)cc1)c1ccc(OC)cc1,1.75% (inactive)
15,CC(=O)OC(C)=O,7.55% (inactive)
16,NC(=O)N1CCCCC1,13.9% (inactive)
17,C=C1C(=O)OC2(C)CCC1CC1OC1(C)CC/C=C(\C)CCC2OC(C)=O (stereo not drawn),-3% (inactive)
18,CCc1nc(N)nc(C(=O)NCCNC(=O)c2nc(N)nc(CC)c2C)c1C,-13.4% (inactive)
19,COC(=O)C(=O)C(C(=O)c1cccc2ccccc12)c1nc2n(c1O)C(=N)N=N2 (stereo not drawn),-2.75% (inactive)
20,O=[N+]([O-])c1ccc(-c2ccc(-c3ccccc3)cc2)cc1,-10.7% (inactive)
